Compounds without any hit were thinned out: in the full panel of roughly 83,000, 20% have a hit.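 Single-concentration screen, 48 h exposure, 96-well plates. Endpoint: percent growth. Below 10 = active.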 The source made the active and inactive calls.
system: MDA-MB-468 breast; assay: NCI-60 one-dose screen, 48 h (100 = growth as untreated, 0 = no growth, -100 = all killed); conditions: 10 µM unless noted

Compound	growth
CCOC(=O)C1=C(N)Oc2c(sc3c(F)cccc23)C1c1ccc(O)cc1 (stereo not given)	15.3% (inactive)
O=C(Nc1ccncc1)C(=O)c1cn(S(=O)(=O)c2cccc(Cl)c2)c2ccccc12	31.2% (inactive)
COc1ccc(/C(C)=N/NC(=O)CSc2nc3ccccc3c(=O)n2Cc2ccc(S(N)(=O)=O)cc2)c(OC)c1	93.9% (inactive)
CC1=C(C(=O)/C=C/c2ccc(N(C)C)cc2)C(c2ccccc2)NC(=S)N1 (stereo not given)	102% (inactive)
CC(=O)Oc1ccccc1C(=O)N=C1[Se]CCN1C(=O)c1ccccc1OC(C)=O	-25.6% (active)
CCCn1c(=O)[nH]c(N)c([C@H]2c3ccccc3Oc3[nH]c(=O)n(CCC)c(=O)c32)c1=O	68.7% (inactive)
O=C1COCCN1c1ccc(NCc2cn(Cc3ccccc3)c3ccccc23)cc1	-76% (active)
Clc1ccc(CNc2ccc3nc(CCC4CCCCC4)[nH]c3c2)cc1	-43.5% (active)
COc1ccc2[nH]cc(/C=C3/C(=O)Nc4ccc(Cl)cc43)c2c1	-10.9% (active)
CN1CCN(CCCOc2ccc3ncnc(Nc4ccc(OCc5cccc(F)c5)c(Cl)c4)c3c2)CC1	-63.1% (active)
O=C(c1ccccc1)C(c1ccccc1)N1CCOCC1 (stereo not given)	103% (inactive)
Cc1ccc([P+](Cc2ccc([N+](=O)[O-])cc2)(c2ccc(C)cc2)c2ccc(C)cc2)cc1	-11.7% (active)
C#CCn1cnc2cnc(Nc3cccc(NC(=O)CCl)c3)nc21	-17.3% [6.25 µM] (active)
Clc1ccc(N2CCN(CCCN3CCN(c4cccc(Cl)c4)CC3)CC2)cc1	23.5% (inactive)
CCS(=O)(=O)N[C@@H]1O[C@H](COC(C)=O)C(OC(C)=O)[C@H](OC(C)=O)C1OC(C)=O (stereo not given in full)	100% (inactive)
Cc1ccc(-c2nc(N3CCNCC3)c3oc(-c4ccc(C)cc4)nc3n2)cc1	-33.5% (active)
O=C(NC1CCC(Br)CC1)C1CCCC(S(=O)(=O)NC2CCCCC2)C1 (stereo not given)	-3.64% [25 µM] (active)
COc1ccc(-c2ccccc2)cc1C(=O)c1ccc(-c2ccccc2)cc1	64.6% (inactive)
COc1ccc(C(c2cc(OC)c(OC)c(OC)c2)n2ccnc2)cc1O (stereo not given)	15.6% (inactive)
CN(C)c1ncc(-c2ccc(C(F)(F)F)cc2)c(NC2CCCCCC2)n1	29.5% (inactive)
O=C(NC1CCCCC1)c1ccc(Cl)cc1	104% (inactive)
O=C(O)c1cn(C2CC2)c2cc(N3CCN(Cc4nc5c(cnn5-c5ccc([N+](=O)[O-])cc5)c(=O)[nH]4)CC3)c(F)cc2c1=O	103% (inactive)
NS(=O)(=O)c1ccc(C(=O)NN2C(=O)c3c(Br)c(Br)c(Br)c(Br)c3C2=O)cc1	111% (inactive)
O=[N+]([O-])c1cccc2cc(S(=O)(=O)O)ccc12	112% (inactive)
O=C1Nc2ccccc2/C1=C\c1c(-c2ccc(F)cc2)nc2ccccn12	40.8% (inactive)

From PubChem BioAssay (NCI)
